The supplement of paper PMC4466140

Columns and labels:
Assay in all cases: SPOT peptide array binding signal intensity (averaged, normalized) (arbitrary units (background-subtracted, floor 0; scale differs between SH3 domains)); higher = stronger binding of the SH3 domain to the peptide
[1] = target: AgAbp1
Method in brief: (§1)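 GST-SH3 fusions from four yeast species, purified on glutathione Sepharose, were incubated at 10 μg/ml overnight at 4°C on membranes of synthetic 15-mer peptides in which cysteines were replaced with serines. Binding signal is the normalized, background-subtracted spot intensity averaged over replicates, in domain-specific arbitrary units.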

[2] = target: AgBbc1
Method in brief: as §1

[3] = target: AgBem1-D1
Method in brief: as §1

[4] = target: AgBzz1-D1
Method in brief: as §1

[5] = target: AgBzz1-D2
Method in brief: as §1

[6] = target: AgCyk3
Method in brief: as §1

[7] = target: AgFus1
Method in brief: as §1

[8] = target: AgHof1
Method in brief: as §1

[9] = target: AgHse1
Method in brief: as §1

[10] = target: AgLsb1
Method in brief: as §1

[11] = target: AgLsb4
Method in brief: as §1

[12] = target: AgMyo5
Method in brief: as §1

[13] = target: AgNbp2
Method in brief: as §1

[14] = target: AgRvs167
Method in brief: as §1

[15] = target: AgSho1
Method in brief: as §1

[16] = target: AgSla1-D1-D2
Method in brief: as §1

[17] = target: AgSla1-D3
Method in brief: as §1

[18] = target: CaAbp1-D1
Method in brief: as §1

[19] = target: CaAbp1-D2
Method in brief: as §1

[20] = target: CaBbc1
Method in brief: as §1

[21] = target: CaBem1-D1
Method in brief: as §1

[22] = target: CaBzz1-D1
Method in brief: as §1

[23] = target: CaBzz1-D2
Method in brief: as §1

[24] = target: CaCyk3
Method in brief: as §1

[25] = target: CaFus1
Method in brief: as §1

[26] = target: CaHof1
Method in brief: as §1

[27] = target: CaHse1
Method in brief: as §1

[28] = target: CaLsb1
Method in brief: as §1

[29] = target: CaLsb4
Method in brief: as §1

[30] = target: CaMyo5
Method in brief: as §1

[31] = target: CaNbp2
Method in brief: as §1

[32] = target: CaRvs167
Method in brief: as §1

[33] = target: CaRvs167-3
Method in brief: as §1

[34] = target: CaSho1
Method in brief: as §1

[35] = target: CaSla1-D1-D2
Method in brief: as §1

[36] = target: CaSla1-D3
Method in brief: as §1

[37] = target: ScAbp1
Method in brief: as §1

[38] = target: ScBbc1
Method in brief: as §1

[39] = target: ScBem1-D1
Method in brief: as §1

[40] = target: ScBzz1-D1
Method in brief: as §1

[41] = target: ScBzz1-D2
Method in brief: as §1

[42] = target: ScCyk3
Method in brief: as §1

[43] = target: ScFus1
Method in brief: as §1

[44] = target: ScHof1
Method in brief: as §1

[45] = target: ScHse1
Method in brief: as §1

[46] = target: ScLsb1
Method in brief: as §1

[47] = target: ScLsb2
Method in brief: as §1

[48] = target: ScLsb3
Method in brief: as §1

[49] = target: ScLsb4
Method in brief: as §1

[50] = target: ScMyo3
Method in brief: as §1

[51] = target: ScMyo5
Method in brief: as §1

[52] = target: ScNbp2
Method in brief: as §1

[53] = target: ScPex13
Method in brief: as §1

[54] = target: ScRvs167
Method in brief: as §1

[55] = target: ScSho1
Method in brief: as §1

[56] = target: ScSla1-D1-D2
Method in brief: as §1

[57] = target: ScSla1-D3
Method in brief: as §1

[58] = target: SpAbp1-D1
Method in brief: as §1

[59] = target: SpBbc1
Method in brief: as §1

[60] = target: SpBzz1-D1
Method in brief: as §1

[61] = target: SpBzz1-D2
Method in brief: as §1

[62] = target: SpCyk3
Method in brief: as §1

[63] = target: SpHof1
Method in brief: as §1

[64] = target: SpHof1-2
Method in brief: as §1

[65] = target: SpHof1-3
Method in brief: as §1

[66] = target: SpHse1
Method in brief: as §1

[67] = target: SpLsb1
Method in brief: as §1

[68] = target: SpLsb4
Method in brief: as §1

[69] = target: SpMyo1
Method in brief: as §1

[70] = target: SpNbp2
Method in brief: as §1

[71] = target: SpPex13
Method in brief: as §1

[72] = target: SpRvs167
Method in brief: as §1

[73] = target: SpSla1-D1-D2
Method in brief: as §1

[74] = target: SpSla1-D3
Method in brief: as §1

RSLRKRPTSPSISGS
SPOT peptide array binding signal intensity [1]: 197 | SPOT peptide array binding signal intensity [2]: 232 | SPOT peptide array binding signal intensity [3]: 118 | SPOT peptide array binding signal intensity [4]: 62.5 | SPOT peptide array binding signal intensity [5]: 63 | SPOT peptide array binding signal intensity [6]: 23 | SPOT peptide array binding signal intensity [7]: 464 | SPOT peptide array binding signal intensity [8]: 77 | SPOT peptide array binding signal intensity [9]: 1610 | SPOT peptide array binding signal intensity [10]: 7 | SPOT peptide array binding signal intensity [11]: 326 | SPOT peptide array binding signal intensity [12]: 1 | SPOT peptide array binding signal intensity [13]: 724 | SPOT peptide array binding signal intensity [14]: 9.67 | SPOT peptide array binding signal intensity [15]: 80.5 | SPOT peptide array binding signal intensity [16]: 698 | SPOT peptide array binding signal intensity [17]: 3.5 | SPOT peptide array binding signal intensity [18]: 1720 | SPOT peptide array binding signal intensity [19]: 1730 | SPOT peptide array binding signal intensity [20]: 522 | SPOT peptide array binding signal intensity [21]: 57.5 | SPOT peptide array binding signal intensity [22]: 86 | SPOT peptide array binding signal intensity [23]: 94.5 | SPOT peptide array binding signal intensity [24]: 201 | SPOT peptide array binding signal intensity [25]: 985 | SPOT peptide array binding signal intensity [26]: 0.75 | SPOT peptide array binding signal intensity [27]: 204 | SPOT peptide array binding signal intensity [28]: ≤ 0 | SPOT peptide array binding signal intensity [29]: 338 | SPOT peptide array binding signal intensity [30]: 6 | SPOT peptide array binding signal intensity [31]: 1160 | SPOT peptide array binding signal intensity [32]: 27.5 | SPOT peptide array binding signal intensity [33]: 210 | SPOT peptide array binding signal intensity [34]: 972 | SPOT peptide array binding signal intensity [35]: 226 | SPOT peptide array binding signal intensity [36]: 1.5 | SPOT peptide array binding signal intensity [37]: 65 | SPOT peptide array binding signal intensity [38]: 94 | SPOT peptide array binding signal intensity [39]: 50.5 | SPOT peptide array binding signal intensity [40]: 26.5 | SPOT peptide array binding signal intensity [41]: 28 | SPOT peptide array binding signal intensity [42]: 294 | SPOT peptide array binding signal intensity [43]: 488 | SPOT peptide array binding signal intensity [44]: 1 | SPOT peptide array binding signal intensity [45]: 1770 | SPOT peptide array binding signal intensity [46]: 54 | SPOT peptide array binding signal intensity [47]: 20 | SPOT peptide array binding signal intensity [48]: 1330 | SPOT peptide array binding signal intensity [49]: 27.5 | SPOT peptide array binding signal intensity [50]: 11 | SPOT peptide array binding signal intensity [51]: 3 | SPOT peptide array binding signal intensity [52]: 1530 | SPOT peptide array binding signal intensity [53]: 3 | SPOT peptide array binding signal intensity [54]: 75.5 | SPOT peptide array binding signal intensity [55]: 959 | SPOT peptide array binding signal intensity [56]: 607 | SPOT peptide array binding signal intensity [57]: 30 | SPOT peptide array binding signal intensity [58]: 477 | SPOT peptide array binding signal intensity [59]: 8 | SPOT peptide array binding signal intensity [60]: 249 | SPOT peptide array binding signal intensity [61]: 0.75 | SPOT peptide array binding signal intensity [62]: 13.5 | SPOT peptide array binding signal intensity [63]: 428 | SPOT peptide array binding signal intensity [64]: 43.8 | SPOT peptide array binding signal intensity [65]: 730 | SPOT peptide array binding signal intensity [66]: 621 | SPOT peptide array binding signal intensity [67]: 17.8 | SPOT peptide array binding signal intensity [68]: 776 | SPOT peptide array binding signal intensity [69]: 9 | SPOT peptide array binding signal intensity [70]: 2180 | SPOT peptide array binding signal intensity [71]: 7 | SPOT peptide array binding signal intensity [72]: 10.8 | SPOT peptide array binding signal intensity [73]: 5 | SPOT peptide array binding signal intensity [74]: 8
